In PubChem BioAssay (NCI) one finds growth data, which are given here for eight compounds.

Assay in all cases: NCI-60 one-dose screen, 48 h (100 = growth as untreated, 0 = no growth, -100 = all killed)
Details in all cases: 10 µM unless noted

In assay [1] the test system is SR leukemia.
Assay [2] has as its system RPMI-8226 leukemia.
For assay [3], the system named is OVCAR-8 ovarian.
Assay [4] concerns OVCAR-5 ovarian.
The subject of assay [5] is OVCAR-4 ovarian.
Assay [6] relates to SK-OV-3 ovarian.
Assay [7] has as its system IGROV1 ovarian.
In assay [8] the test system is OVCAR-3 ovarian.
Assay [9] relates to HS 578T breast.
Assay [10] relates to NCI/ADR-RES ovarian.
Assay [11] deals with T-47D breast.
The test system of assay [12] is BT-549 breast.
The subject of assay [13] is MDA-MB-435 melanoma.
Assay [14] has as its system SW-620 colon.
Assay [15] deals with MCF7 breast.
Assay [16] relates to HCT-116 colon.
In assay [17] the test system is HCC-2998 colon.
In assay [18] the test system is MDA-MB-468 breast.
Assay [19] concerns KM12 colon.

The structures appear in SMILES notation. Values joined by “and” are separate entries in the source; they are usually repeats but may differ in a detail not shown here. Equal values may be shown once. About 83,000 compounds went through this panel and 20% of them were active in at least one assay; those are over-represented in the sample as a whole.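 Single-dose data. Exposure time 48 hours. Values below 10 considered active.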 Values without a mark were called inactive. Active and inactive are the calls of the source.

For the compound `OC(c1ccccc1)(c1ccccc1)C1CCN(c2ccc3nnc(Cl)n3n2)CC1`, the growth in assay [1] is -22.3% (active); in assay [2], 13.8%; in assay [3] it was 33.9%; in assay [4], 70%; in [5], 30.3%; in [6], 90.2%. Also, the growth is 39.8% in [7]; 42.2% in assay [8]; 71.1% in [9]; 18.6% in [10]; 9.47% (active) in assay [11]; 2.56% (active) in [12]. Also, the growth in assay [13] was 42.1%; in assay [14], 56.6%; in assay [15], 10.9%; in assay [16], 22.6%; in assay [17], 55.2%; in assay [18] it was 30.4%.

As for `C/C(=N\Nc1ccc(C(=O)O)cc1)c1cnn(-c2cc(=O)[nH]c3ccc(C)cc23)c1C`, the growth was 88.6% in assay [1]; 85.1% in assay [2]; 104% in assay [3]; 99.2% in assay [4]; 94.6% in assay [5]; 94.3% in [6]. In addition, the growth in [7] was 112%; in [8], 98.9%; in [9] it was 92.5%; in assay [10] it was 101%; in assay [11], 98.9%; in assay [12], 88.4%. Further, the growth in assay [13] is 101%; in assay [14] it was 110%; in assay [15], 90.4%; in assay [16], 95.2%; in assay [17], 108%; in assay [18], 83.2%.

As to `COc1ccc(-c2cc(C(=O)Oc3ccc(C=O)cc3OC)nn2-c2ccc(S(C)(=O)=O)cc2)cc1`, the growth was 84.9% in assay [1]; 70.4% in assay [2]; 103% in [3]; 125% in assay [4]; 89.7% in [5]; 122% in [6]. For the same compound, the growth in [7] was 112%; in [8], 93.4%; in assay [9], 112%; in assay [10], 101%; in assay [11], 92.2%; in [12], 105%. In addition, the growth is 98.3% in [13]; 109% in [14]; 84.5% in [15]; 98.3% in [16]; 116% in assay [17]; 107% in assay [18].

For the compound `CCCSc1nnc(-c2sc3nc4ccccc4n3c2C)o1`, the growth in [1] was 107%; in assay [2], 97.7%; in assay [3] it was 107%; in assay [4] it was 111%; in assay [5], 104%; in [6], 121%. Besides, the growth was 107% in [7]; 117% in assay [8]; 109% in assay [9]; 98.7% in assay [10]; 102% in assay [11]; 157% in assay [12]. The growth in [13] is 105%; in [14] it was 108%; in assay [15], 90.3%; in [16], 106%; in [17] it was 112%; in assay [19], 101%. The growth in assay [18] was 88.9%.

As to `COc1ccc(N=Nc2c(N)nn3c(N)c(C#N)c(-c4ccccc4)nc23)cc1`, the growth was 73.8% in [1]; 13.8% in [2]; 8.3% (active) in assay [3]; 72.8% in [4]; -13.4% (active) in assay [5]; 13.1% in [6]. Further, the growth in assay [7] is 20.8%; in assay [8] it was -6.99% (active); in [9], -0.615% (active); in assay [10], 6.35% (active); in assay [11], 16.4%; in assay [12] it was -16.7% (active). For the same compound, the growth in assay [13] was 62.5%; in [14], 66.2%; in assay [15], 14.5%; in assay [16], 20.2%; in assay [17], 65.2%; in [19], 45%. Further, in [18], the growth was 31.7%.

Turning to `CSc1ccc(OCc2nc3ccccc3n2-c2cccc(NS(C)(=O)=O)c2)cc1`, the growth in [1] was 82.6% and 89.5%; in assay [2] it was 93.7% and 91.1%; in [3], 99.5% and 88.4%; in [4], 130% and 117%; in assay [5], 93.8% and 69.4%; in assay [6] it was 110% and 83.5%. Further, the growth in assay [7] was 95.3% and 82.8%; in assay [8] it was 118%; in assay [9], 80.9% and 65%; in assay [10], 96.5% and 79.7%; in assay [11] it was 99.4% and 78.4%; in assay [12] it was 131% and 105%. The growth in assay [13] was 105% and 98.3%; in assay [14], 102% and 94.4%; in assay [15], 89.9% and 55.7%; in assay [16], 101% and 70.6%; in [17], 122% and 112%; in [18], 110% and 98.2%.

For the compound `Cc1ccc(-c2cc(-c3ccccc3)[nH]c(=O)c2C#N)cc1`, the growth was 73.3% in assay [1]; 76.7% in assay [2]; 93.5% in [3]; 109% in assay [4]; 94.1% in assay [5]; 107% in assay [6]. Also, the growth in assay [7] was 91.9%; in assay [8] it was 98.4%; in [9] it was 84.6%; in [10], 82.3%; in [11] it was 73.5%; in assay [12], 88.5%. Further, the growth is 107% in assay [13]; 97.8% in assay [14]; 75.1% in assay [15]; 94.3% in assay [16]; 114% in assay [17]; 89.4% in assay [18].

`C#CCN(C)CCCOc1ccc(N(CC)C(=O)c2cc(C(C)C)c(O)cc2O)cc1Cl`: the growth in assay [1] is -34.3% (active); in [2] it was -33.5% (active); in [3], 2.93% (active); in assay [4], 19.7%; in [5], 26.1%; in assay [6], 7.75% (active). For the same compound, the growth is 0.38% (active) in [7]; 20.6% in [8]; 9.36% (active) in assay [9]; -33.1% (active) in assay [10]; 10.1% in assay [11]; -8.72% (active) in [12]. Moreover, the growth in assay [13] was -26.1% (active); in [14] it was 6.65% (active); in [15], 0.137% (active); in assay [16], -3.98% (active); in [17], -78.2% (active); in assay [19], -9.83% (active). Also, the growth in [18] was -46.8% (active).
